Results: PubChem BioAssay
Active and inactive are the calls of the source.

Columns and labels:
[1] = test system: Plasmodium falciparum Sir2 (PF13_0152, Sir2A); experiment: Plasmodium falciparum Sir2A binding compounds – biochemical, small-molecule microarray, 635 nm fluorescence, primary screen (AID 1098); settings: fluorescence 635 nm, higher = more signal;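 note: score merges spot fluorescence intensity with its signal-to-noise ratio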
[2] = probe aDKK1 binding to arrayed compounds – biochemical, biotinylated probe, 635/667 nm fluorescence, primary screen (AID 1099); settings: small-molecule microarray, higher = more signal;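 note: score merges 667nm spot fluorescence with signal to noise across triplicate slides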
[3] = probe aCHRDL2 binding to arrayed compounds – biochemical, biotinylated probe, 635/667 nm fluorescence, primary screen (AID 1100); settings: small-molecule microarray, higher = more signal
[4] = change in splice reporter luminescence, either direction, cell-based, HEK293, spliceosome inhibition project, primary screen (AID 1101); settings: HEK293 splicing luciferase reporter, 24 h, higher = more signal, called active from +8 up or from −8 down;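 note: HEK293 cells carrying a splicing-competent luciferase reporter gene; test concentration not given here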
[5] = target: Fibroblast growth factor 10 (Homo sapiens) (UniProt O15520); experiment: compounds binding fibroblast growth factor 10 – biochemical, small-molecule microarray, 635 nm fluorescence, primary screen (AID 1102); settings: FGF10 binding, fluorescence 635 nm, higher = more signal
[6] = test system: glycogen synthase kinase-3 (GSK3A per assay name; protocol says GSK3B); experiment: compounds binding glycogen synthase kinase-3 – biochemical, small-molecule microarray, 635 nm fluorescence, GSK3A, primary screen (AID 1103); settings: fluorescence 635 nm, higher = more signal; note: the record names both GSK3A and GSK3B
[7] = target: Epidermal growth factor receptor (Homo sapiens) (UniProt P00533); experiment: compounds binding epidermal growth factor receptor – biochemical, small-molecule microarray, 635 nm fluorescence, primary screen (AID 1104); settings: EGFR binding, higher = more signal;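 note: score merges 667 nm emission intensity with spot signal to noise over triplicate slides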
[8] = target: Follistatin-related protein 3 (Homo sapiens) (UniProt O95633); experiment: compounds binding follistatin-related protein 3 – biochemical, small-molecule microarray, 635 nm fluorescence, primary screen (AID 1105); settings: FSTL3 binding, higher = more signal;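 note: score merges emission near 667 nm and signal to noise per printed spot across three slides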
[9] = target: Dickkopf-related protein 1 (Homo sapiens) (UniProt O94907); experiment: small molecules binding DKK1 protein – biochemical, small-molecule microarray, 635 nm fluorescence scan, primary screen (AID 1106); settings: higher = more signal;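 note: score merges emission near 667 nm with signal to noise over three replicate slides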
[10] = test system: Inhibin beta A chain (activin A); experiment: small molecules binding activin A – biochemical, small-molecule microarray, 635 nm fluorescence scan, primary screen (AID 1107); settings: INHBA, higher = more signal;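 note: mouse activin A protein probed at 4.33 µg/mL on printed slides; score merges bound-protein fluorescence near 667 nm with spot signal-to-noise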
[11] = test system: Human papillomavirus type 1a protein E7 (residues 44-93); experiment: small molecules binding HPV E7 44-93 – biochemical, small-molecule microarray, residues 44-93, 635 nm fluorescence, primary screen (AID 1108); settings: fluorescence 635 nm, higher = more signal;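 note: E7 fragment applied at 1 µg/mL in TBST for 1 h at 4 C; score combines spot fluorescence with its signal to noise ratio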
[12] = hepatitis C replication reporter changes, two-sided – Huh7 cells, luciferase reporter, HCV replication inhibitor project, primary screen (AID 1109); settings: Huh7 HCV replicon luciferase reporter, 48 h; higher = more signal;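 note: huh7 hepatoma cells harbouring a luciferase neomycin HCV replicon reporter; luciferase luminescence as measure of HCV replicon replication; test concentration not given here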
[13] = target: Left-right determination factor 2 (Homo sapiens) (UniProt O00292); experiment: small molecules binding LEFTY2 protein – biochemical, small-molecule microarray, 635 nm fluorescence scan, primary screen (AID 1110); settings: higher = more signal
[14] = target: Calmodulin-1 (Homo sapiens) (UniProt P0DP23); experiment: small molecules binding calmodulin-1 with EGTA – biochemical, small-molecule microarray, Cy5-labelled CALM1, profiling panel (AID 1111); settings: Cy5-CALM1 binding fluorescence, higher = more signal;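 note: labelled calmodulin applied in Tris saline Tween buffer holding calcium plus EGTA and DTT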
[15] = target: Calmodulin-1 (Homo sapiens) (UniProt P0DP23); experiment: small molecules binding Ca-loaded calmodulin-1 – biochemical, small-molecule microarray, Cy5-labelled CALM1, plus calcium, artefact control for SMM control-protein annotation, profiling panel (AID 1112); settings: Cy5-CALM1 binding fluorescence, higher = more signal;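 note: score merges spot fluorescence with signal to noise from triplicate slides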
[16] = probe aWnt5a binding to arrayed compounds – biochemical, biotinylated probe, 635/667 nm fluorescence, primary screen (AID 1113); settings: small-molecule microarray, higher = more signal;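 note: score merges 667 nm fluorescence intensity with signal-to-noise per printed feature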
[17] = probe aShh binding to arrayed compounds – biochemical, biotinylated probe, 635/667 nm fluorescence, primary screen (AID 1114); settings: small-molecule microarray, higher = more signal;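 note: probe is biotin-labelled aShh protein from a stem cell growth factor screen; measures binding of labelled protein to compounds printed on the slide; score merges feature fluorescence at 667 nm with signal-to-noise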
[18] = probe aNog binding to arrayed compounds – biochemical, biotinylated probe, 635/667 nm fluorescence, primary screen (AID 1115); settings: small-molecule microarray, higher = more signal;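 note: probe is biotinylated aNog protein used at 0.15 µg/mL for 1 h at 4 C; z-score combines 667 nm fluorescence of each spot with its signal to noise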
[19] = target: Torsin-1A-interacting protein 1 (Homo sapiens) (UniProt Q5JTV8); experiment: compound microarray binding of lysate hLAP1 – cell lysate, small-molecule microarray, COS7 lysate, 635/667 nm fluorescence, primary screen (AID 1116); settings: 635 nm fluorescence, higher = more signal
[20] = target: Alpha-bungarotoxin (Bungarus multicinctus) (UniProt P60615); experiment: compounds binding labelled alpha-BTX control protein – biochemical, small-molecule microarray, Alexa647 label, 635/667 nm fluorescence, artefact control for SMM control protein annotation, profiling panel (AID 1117); settings: alpha-BTX-A647 binding fluorescence, higher = more signal
Chain of Alpha-bungarotoxin (Bungarus multicinctus) (P60615 whole entry, looked up): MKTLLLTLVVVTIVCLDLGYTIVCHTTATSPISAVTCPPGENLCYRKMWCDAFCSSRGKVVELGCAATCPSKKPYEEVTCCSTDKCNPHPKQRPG

Chain of Follistatin-related protein 3 (Homo sapiens) (O95633 whole entry, looked up): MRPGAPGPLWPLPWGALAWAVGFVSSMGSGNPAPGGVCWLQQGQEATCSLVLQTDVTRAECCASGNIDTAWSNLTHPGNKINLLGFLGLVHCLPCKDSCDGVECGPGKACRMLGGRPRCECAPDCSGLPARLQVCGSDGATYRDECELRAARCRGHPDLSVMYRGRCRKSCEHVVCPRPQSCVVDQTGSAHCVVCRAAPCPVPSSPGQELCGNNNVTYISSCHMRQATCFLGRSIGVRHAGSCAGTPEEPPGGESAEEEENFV
Chain of Fibroblast growth factor 10 (Homo sapiens) (O15520 whole entry, looked up): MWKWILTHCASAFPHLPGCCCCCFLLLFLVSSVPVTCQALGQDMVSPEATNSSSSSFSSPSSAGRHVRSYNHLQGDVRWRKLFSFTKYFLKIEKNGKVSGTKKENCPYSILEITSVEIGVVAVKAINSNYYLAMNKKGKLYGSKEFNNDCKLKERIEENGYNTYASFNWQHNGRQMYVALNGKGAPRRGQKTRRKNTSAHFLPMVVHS
Chain of Torsin-1A-interacting protein 1 (Homo sapiens) (Q5JTV8 whole entry, looked up): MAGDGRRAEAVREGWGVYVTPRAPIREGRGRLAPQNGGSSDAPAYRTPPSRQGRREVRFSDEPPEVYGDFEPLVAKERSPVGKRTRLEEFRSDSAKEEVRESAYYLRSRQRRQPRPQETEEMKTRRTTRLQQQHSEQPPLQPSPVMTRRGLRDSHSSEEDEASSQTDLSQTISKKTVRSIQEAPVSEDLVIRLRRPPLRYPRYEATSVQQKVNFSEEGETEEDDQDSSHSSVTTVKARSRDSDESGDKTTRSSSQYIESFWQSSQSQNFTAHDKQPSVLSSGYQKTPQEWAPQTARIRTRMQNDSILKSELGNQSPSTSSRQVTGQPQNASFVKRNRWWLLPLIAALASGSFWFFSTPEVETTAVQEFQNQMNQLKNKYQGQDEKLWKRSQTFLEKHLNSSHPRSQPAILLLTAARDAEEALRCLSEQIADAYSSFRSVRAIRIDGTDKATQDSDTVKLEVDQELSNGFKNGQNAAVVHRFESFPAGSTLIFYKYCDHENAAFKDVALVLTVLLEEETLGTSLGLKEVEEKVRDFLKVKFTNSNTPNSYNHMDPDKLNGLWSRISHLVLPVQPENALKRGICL
Chain of Left-right determination factor 2 (Homo sapiens) (O00292 whole entry, looked up): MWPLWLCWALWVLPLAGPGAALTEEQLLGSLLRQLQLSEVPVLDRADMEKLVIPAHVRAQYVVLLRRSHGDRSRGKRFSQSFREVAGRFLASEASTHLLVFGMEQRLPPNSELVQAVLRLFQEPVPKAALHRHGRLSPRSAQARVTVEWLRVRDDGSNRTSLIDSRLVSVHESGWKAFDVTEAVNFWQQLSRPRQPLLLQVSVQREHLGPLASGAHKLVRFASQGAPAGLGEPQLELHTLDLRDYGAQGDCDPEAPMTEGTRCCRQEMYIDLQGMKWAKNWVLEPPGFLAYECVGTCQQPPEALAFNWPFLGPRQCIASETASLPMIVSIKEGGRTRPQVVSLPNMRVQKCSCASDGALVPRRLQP
Chain of Epidermal growth factor receptor (Homo sapiens) (P00533 whole entry, looked up): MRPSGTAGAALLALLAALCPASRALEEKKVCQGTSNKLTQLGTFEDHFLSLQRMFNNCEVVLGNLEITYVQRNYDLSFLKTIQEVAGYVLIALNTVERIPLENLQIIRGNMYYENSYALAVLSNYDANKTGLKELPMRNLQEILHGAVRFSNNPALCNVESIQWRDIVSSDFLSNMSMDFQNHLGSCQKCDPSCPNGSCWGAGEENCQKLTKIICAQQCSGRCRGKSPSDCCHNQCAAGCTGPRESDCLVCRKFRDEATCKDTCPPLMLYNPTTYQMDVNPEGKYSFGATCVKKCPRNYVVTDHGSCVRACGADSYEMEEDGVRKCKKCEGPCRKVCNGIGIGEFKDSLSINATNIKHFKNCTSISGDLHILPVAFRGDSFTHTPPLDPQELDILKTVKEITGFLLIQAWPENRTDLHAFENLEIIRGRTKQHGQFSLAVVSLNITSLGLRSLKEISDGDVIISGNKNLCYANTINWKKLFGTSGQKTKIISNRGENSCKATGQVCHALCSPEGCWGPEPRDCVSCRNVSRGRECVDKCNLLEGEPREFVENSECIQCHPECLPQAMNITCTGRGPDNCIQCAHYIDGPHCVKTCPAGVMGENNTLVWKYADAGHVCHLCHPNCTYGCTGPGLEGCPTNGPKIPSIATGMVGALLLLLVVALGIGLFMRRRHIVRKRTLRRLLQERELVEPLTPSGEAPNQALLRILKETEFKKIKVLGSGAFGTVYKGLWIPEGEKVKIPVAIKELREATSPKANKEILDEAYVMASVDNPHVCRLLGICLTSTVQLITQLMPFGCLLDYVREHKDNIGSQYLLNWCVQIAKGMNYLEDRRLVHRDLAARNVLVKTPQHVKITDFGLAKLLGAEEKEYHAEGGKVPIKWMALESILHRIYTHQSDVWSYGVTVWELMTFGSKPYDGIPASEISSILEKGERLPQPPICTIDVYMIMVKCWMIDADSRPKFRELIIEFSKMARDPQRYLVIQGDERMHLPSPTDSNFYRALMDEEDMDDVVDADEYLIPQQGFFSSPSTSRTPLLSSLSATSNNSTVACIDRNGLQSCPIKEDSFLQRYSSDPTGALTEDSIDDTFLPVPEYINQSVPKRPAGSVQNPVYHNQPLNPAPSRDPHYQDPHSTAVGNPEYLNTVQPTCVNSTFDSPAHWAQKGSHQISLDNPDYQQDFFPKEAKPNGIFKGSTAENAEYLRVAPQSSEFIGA
Chain of Dickkopf-related protein 1 (Homo sapiens) (O94907 whole entry, looked up): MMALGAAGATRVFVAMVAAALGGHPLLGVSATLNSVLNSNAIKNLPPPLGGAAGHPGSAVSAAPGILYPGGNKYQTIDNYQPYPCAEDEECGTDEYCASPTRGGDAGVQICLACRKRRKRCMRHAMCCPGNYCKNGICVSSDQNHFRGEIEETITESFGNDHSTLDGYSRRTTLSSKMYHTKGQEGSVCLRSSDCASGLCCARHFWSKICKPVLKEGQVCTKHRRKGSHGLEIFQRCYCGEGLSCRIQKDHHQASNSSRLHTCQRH

| SMILES | composite z-score [1] | composite z-score [2] | composite z-score [3] | z-score [4] | composite z-score [5] | composite z-score [6] | composite z-score [7] | composite z-score [8] | composite z-score [9] | composite z-score [10] | composite z-score [11] | z-score [12] | composite z-score [13] | composite z-score [14] | composite z-score [15] | composite z-score [16] | composite z-score [17] | composite z-score [18] | composite z-score [19] | composite z-score [20] |
| --- | --- | --- | --- | --- | --- | --- | --- | --- | --- | --- | --- | --- | --- | --- | --- | --- | --- | --- | --- | --- |
| COCCOC(=O)N1C(=O)[C@@]2(c3cc(C#CCC(C(=O)OC)C(=O)OC)ccc31)[C@H](c1ccc(O)cc1)N1[C@H](c3ccccc3)[C@H](c3ccccc3)OC(=O)[C@H]1[C@@H]2C(=O)NC[C@H](O)c1ccccc1 | 0.542 | 0.362 | 0.181 | 0.579 (inactive) | 0.681 | 0.882 | 0.335 | 0.602 | 0.148 | 0.466 | 1.33 | -0.496 | 0.485 | 1.91 | 0.67 | -0.0172 | -0.147 | -0.346 | 1.06 | 0.353 |
| COCCOC(=O)N1C(=O)[C@@]2(c3cc(C#CCNC(N)=O)ccc31)[C@H](c1ccc(OCCO)cc1)N1[C@H](c3ccccc3)[C@H](c3ccccc3)OC(=O)[C@H]1[C@@H]2C(=O)NC[C@H](O)c1ccccc1 | 1.4 | 0.26 | 0.788 | 0.38 (inactive) | 0.945 | 0.469 | 0.711 | 1.29 | 0.583 | 1.43 | 1.26 | -0.711 | 0.799 | 1.22 | 0.226 | -0.0792 | -0.138 | 1.21 | 0.878 | 1.61 |
| COC(=O)[C@@]1(Cc2ccc(F)cc2)[C@H]2c3cc(C(=O)N4CCCC4)n(C)c3C[C@H]2CN1C(=O)c1ccccc1 | 1.24 | 0.874 | 1.22 | -2.19 (inactive) | 0.549 | 0.128 | -0.372 | -0.296 | -0.856 | 1.21 | -0.919 | -1.4 | -0.917 | 2.5 | 1.11 | 0.122 | 0.0044 | 1.39 | 2.84 | 0.121 |
| C[C@@H]1ON(c2ccc(I)cc2)[C@H](c2ccc(OC(=O)OC(C)(C)C)cc2)[C@H]1C(=O)N1C(=O)OC[C@H]1Cc1ccccc1 | 0.718 | -0.14 | -0.345 | -1.78 (inactive) | 0.367 | 1.07 | 0.458 | 0.872 | 0.567 | 0.0676 | 1.15 | -1.12 | 0.628 | 0.501 | -0.502 | -0.241 | -0.0431 | -0.321 | 0.362 | 0.943 |
